# This is part of a sample that, as a whole, favours compounds with a hit. Of some 79,000 tested, about 15% had one in any assay. Unmarked numbers belong to inactive results. Active and inactive are the calls of the source. Cut-off read from the data, not from the text of the source: active = growth inhibition above about 70%; inactive = the rest.
# Legend:
# [1] = NCI Yeast Anticancer Drug Screen. Data for the wt1 strain (AID 149);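 note: 0% = growth of vehicle-treated wt1 cultures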; conditions: S. cerevisiae wt1 strain (SPY 50644) growth inhibition, stronger effect = higher value
# Outline: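 Yeast wt1 strain exposed to compounds; growth inhibition measured relative to vehicle-treated controls.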
# [2] = NCI Yeast Anticancer Drug Screen. Data for the rad50EPP+ strain (AID 151);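 note: 0% = growth of vehicle-treated control cultures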; conditions: S. cerevisiae rad50 mutant strain, stronger effect = higher value
# Outline: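 Genetically defined yeast (rad50EPP+, DNA damage repair alteration) is grown with compound, and inhibition of growth is expressed relative to vehicle-treated controls.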
# [3] = NCI Yeast Anticancer Drug Screen. Data for the mgt1 strain (AID 153); conditions: S. cerevisiae mgt1 mutant growth inhibition, stronger effect = higher value
# Outline: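 In the mgt1 strain, test compounds were added and growth inhibition was determined relative to vehicle-treated controls.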
# [4] = NCI Yeast Anticancer Drug Screen. Data for the rad50 strain (AID 155);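 note: 0% = growth of vehicle-only cultures of the same strain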; conditions: S. cerevisiae rad50 strain growth inhibition, stronger effect = higher value
# Outline: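 Yeast carrying a defined DNA repair defect were exposed to test compounds, and growth was compared with vehicle-treated controls to give percent inhibition.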
# [5] = NCI Yeast Anticancer Drug Screen. Data for the mec2-1 strain (AID 157); conditions: S. cerevisiae mec2-1 strain, stronger effect = higher value
# Outline: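 Each compound was tested on mec2-1 yeast, a strain altered in DNA damage repair or cell cycle control. Growth inhibition is reported relative to vehicle.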
# [6] = NCI Yeast Anticancer Drug Screen. Data for the sgs1 mgt1 strain (AID 161);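 note: 0% = growth of cultures given vehicle only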; conditions: S. cerevisiae sgs1 mgt1 strain, stronger effect = higher value
# Outline: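 Read-out: growth inhibition vs vehicle controls. Cells: mutant yeast strain deficient in DNA damage repair.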
# [7] = NCI Yeast Anticancer Drug Screen. Data for the CLN2oe strain (AID 163);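 note: 0% = growth of vehicle-only control cultures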; conditions: S. cerevisiae CLN2oe strain, stronger effect = higher value
# Outline: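 First, the altered yeast strain was treated with each compound; second, its growth was measured; finally, inhibition was derived by comparison with vehicle controls.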
# [8] = NCI Yeast Anticancer Drug Screen. Data for the cln2 rad14 strain (AID 165);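 note: 0% = growth equal to vehicle treated cultures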; conditions: S. cerevisiae cln2 rad14 strain, stronger effect = higher value
# Outline: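 Test compounds were added to cln2 rad14 yeast cultures; inhibition of growth was then determined by comparison with vehicle treatment.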
# [9] = NCI Yeast Anticancer Drug Screen. Data for the bub3 strain (AID 167); conditions: S. cerevisiae bub3 mutant strain, stronger effect = higher value
# Outline: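 Compounds were applied to a genetically altered yeast strain carrying a cell-cycle control defect. Growth inhibition was scored against vehicle-treated controls.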
# [10] = NCI Yeast Anticancer Drug Screen. Data for the wt2 strain (AID 169);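 note: 0% = growth of vehicle-treated yeast cultures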; conditions: S. cerevisiae wt2 strain growth inhibition, stronger effect = higher value
# Outline: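 The panel's yeast strains carry defined changes in DNA repair or cell cycle genes. Each strain is grown with compound, and growth loss is scored relative to vehicle.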
# [11] = NCI Yeast Anticancer Drug Screen. Data for the mlh1 strain (AID 171);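 note: 0% = growth of vehicle-treated control cultures of the same strain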; conditions: S. cerevisiae mlh1 strain growth inhibition, stronger effect = higher value
# Outline: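 Inhibition values reflect reduced yeast growth in the presence of compound, referenced to vehicle controls, using a strain chosen for its alteration in DNA repair or cell cycle control.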
# [12] = NCI Yeast Anticancer Drug Screen. Data for the sgs1 strain (AID 173);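 note: 0% = growth of vehicle-only control cultures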; conditions: S. cerevisiae sgs1 mutant, stronger effect = higher value
# Outline: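 Vehicle-treated cultures served as reference for growth inhibition of a yeast strain altered in DNA damage repair or cell cycle control after compound exposure.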
# [13] = NCI Yeast Anticancer Drug Screen. Data for the rad18 strain (AID 177); conditions: S. cerevisiae rad18 mutant growth inhibition, stronger effect = higher value
# Outline: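 Steps: expose repair-mutant yeast to compound; measure growth; express as inhibition relative to vehicle control.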
# [14] = NCI Yeast Anticancer Drug Screen. Data for the mlh1 rad18 strain (AID 175); conditions: S. cerevisiae mlh1 rad18 strain growth inhibition, stronger effect = higher value
# Outline: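 Inhibition values reflect reduced growth of mutant yeast versus vehicle-treated controls following compound exposure; the mutations affect DNA damage repair.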
# [15] = at 5.0 µM (retest, dose inferred, filed as 0.5)
# [16] = at 50.0 µM (retest, dose inferred, filed as 5.0)
smiles,measurement,setting,value
COC(=O)C(F)C(Br)C(=O)OC (stereo not given),growth inhibition,[1]; at 1.2 µM,-3%
same,growth inhibition,[1]; at 3.7 µM,74% (active)
same,growth inhibition,[1]; at 11.0 µM,97% (active)
same,growth inhibition,[1]; at 33.0 µM,98% (active)
same,growth inhibition,[1]; at 100.0 µM,99% (active)
same,growth inhibition,[2]; at 1.2 µM,28%
same,growth inhibition,[2]; at 3.7 µM,90% (active)
same,growth inhibition,[2]; at 11.0 µM,97% (active)
same,growth inhibition,[2]; at 33.0 µM,98% (active)
same,growth inhibition,[2]; at 100.0 µM,97% (active)
same,growth inhibition,[3]; at 1.2 µM,16%
same,growth inhibition,[3]; at 3.7 µM,82% (active)
same,growth inhibition,[3]; at 11.0 µM,98% (active)
same,growth inhibition,[3]; at 33.0 µM,99% (active)
same,growth inhibition,[3]; at 100.0 µM,99% (active)
same,growth inhibition,[4]; at 1.2 µM,-5%
same,growth inhibition,[4]; at 3.7 µM,60%
same,growth inhibition,[4]; [15],88% (active)
same,growth inhibition,[4]; at 11.0 µM,96% (active)
same,growth inhibition,[4]; at 33.0 µM,98% (active)
same,growth inhibition,[4]; [16],99% (active)
same,growth inhibition,[4]; at 50.0 µM,90.8% (active)
same,growth inhibition,[4]; at 100.0 µM,98% (active)
same,growth inhibition,[5]; at 1.2 µM,20%
same,growth inhibition,[5]; at 3.7 µM,73% (active)
same,growth inhibition,[5]; [15],93% (active)
same,growth inhibition,[5]; at 11.0 µM,95% (active)
same,growth inhibition,[5]; at 33.0 µM,98% (active)
same,growth inhibition,[5]; [16],100% (active)
same,growth inhibition,[5]; at 50.0 µM,93% (active)
same,growth inhibition,[5]; at 100.0 µM,99% (active)
same,growth inhibition,[6]; [15],8%
same,growth inhibition,[6]; [16],12%
same,growth inhibition,[6]; at 50.0 µM,92.5% (active)
same,growth inhibition,[7]; at 1.2 µM,43%
same,growth inhibition,[7]; at 3.7 µM,91% (active)
same,growth inhibition,[7]; at 11.0 µM,97% (active)
same,growth inhibition,[7]; at 33.0 µM,98% (active)
same,growth inhibition,[7]; at 100.0 µM,100% (active)
same,growth inhibition,[8]; [15],5%
same,growth inhibition,[8]; [16],-42%
same,growth inhibition,[8]; at 50.0 µM,84.2% (active)
same,growth inhibition,[9]; at 1.2 µM,64%
same,growth inhibition,[9]; at 3.7 µM,94% (active)
same,growth inhibition,[9]; [15],11%
same,growth inhibition,[9]; at 11.0 µM,98% (active)
same,growth inhibition,[9]; at 33.0 µM,99% (active)
same,growth inhibition,[9]; [16],-21%
same,growth inhibition,[9]; at 50.0 µM,91.4% (active)
same,growth inhibition,[9]; at 100.0 µM,97% (active)
same,growth inhibition,[10]; at 1.2 µM,55%
same,growth inhibition,[10]; at 3.7 µM,95% (active)
same,growth inhibition,[10]; at 11.0 µM,98% (active)
same,growth inhibition,[10]; at 33.0 µM,99% (active)
same,growth inhibition,[10]; at 100.0 µM,100% (active)
same,growth inhibition,[11]; at 1.2 µM,66%
same,growth inhibition,[11]; at 3.7 µM,96% (active)
same,growth inhibition,[11]; at 11.0 µM,98% (active)
same,growth inhibition,[11]; at 33.0 µM,99% (active)
same,growth inhibition,[11]; at 100.0 µM,99% (active)
same,growth inhibition,[12]; at 1.2 µM,48%
same,growth inhibition,[12]; at 3.7 µM,95% (active)
same,growth inhibition,[12]; at 11.0 µM,98% (active)
same,growth inhibition,[12]; at 33.0 µM,99% (active)
same,growth inhibition,[12]; at 100.0 µM,99% (active)
same,growth inhibition,[13]; at 1.2 µM,29%
same,growth inhibition,[13]; at 3.7 µM,88% (active)
same,growth inhibition,[13]; at 11.0 µM,98% (active)
same,growth inhibition,[13]; at 33.0 µM,92% (active)
same,growth inhibition,[13]; at 100.0 µM,98% (active)
C=C[C@H]1CN2CC[C@H]1C[C@@H]2[C@@H](O)c1ccnc2ccccc12,growth inhibition,[1]; at 1.2 µM,-1%
same,growth inhibition,[1]; at 3.7 µM,-2%
same,growth inhibition,[1]; at 11.0 µM,-4%
same,growth inhibition,[1]; at 33.0 µM,-2%
same,growth inhibition,[1]; at 100.0 µM,-2%
same,growth inhibition,[2]; at 1.2 µM,-1%
same,growth inhibition,[2]; at 3.7 µM,0%
same,growth inhibition,[2]; at 11.0 µM,-2%
same,growth inhibition,[2]; at 33.0 µM,-3%
same,growth inhibition,[2]; at 100.0 µM,-3%
same,growth inhibition,[3]; at 1.2 µM,2%
same,growth inhibition,[3]; at 3.7 µM,1%
same,growth inhibition,[3]; at 11.0 µM,3%
same,growth inhibition,[3]; at 33.0 µM,0%
same,growth inhibition,[3]; at 100.0 µM,4%
same,growth inhibition,[5]; at 1.2 µM,-1%
same,growth inhibition,[5]; at 3.7 µM,3%
same,growth inhibition,[5]; [15],8%
same,growth inhibition,[5]; at 11.0 µM,4%
same,growth inhibition,[5]; at 33.0 µM,2%
same,growth inhibition,[5]; [16],7%
same,growth inhibition,[5]; at 50.0 µM,-40.6%
same,growth inhibition,[5]; at 100.0 µM,-5%
same,growth inhibition,[6]; [15],-10%
same,growth inhibition,[6]; [16],-1%
same,growth inhibition,[6]; at 50.0 µM,-11.9%
same,growth inhibition,[7]; at 1.2 µM,1%
same,growth inhibition,[7]; at 3.7 µM,2%
same,growth inhibition,[7]; at 11.0 µM,3%
same,growth inhibition,[7]; at 33.0 µM,5%
same,growth inhibition,[7]; at 100.0 µM,2%
same,growth inhibition,[8]; [15],44%
same,growth inhibition,[8]; [16],14%
same,growth inhibition,[8]; at 50.0 µM,8.55%
same,growth inhibition,[9]; at 1.2 µM,3%
same,growth inhibition,[9]; at 3.7 µM,-6%
same,growth inhibition,[9]; [15],-8%
same,growth inhibition,[9]; at 11.0 µM,1%
same,growth inhibition,[9]; at 33.0 µM,1%
same,growth inhibition,[9]; [16],-1%
same,growth inhibition,[9]; at 50.0 µM,-7.5%
same,growth inhibition,[9]; at 100.0 µM,1%
same,growth inhibition,[10]; at 1.2 µM,0%
same,growth inhibition,[10]; at 3.7 µM,1%
same,growth inhibition,[10]; at 11.0 µM,0%
same,growth inhibition,[10]; at 33.0 µM,-2%
same,growth inhibition,[10]; at 100.0 µM,1%
same,growth inhibition,[11]; at 1.2 µM,-2%
same,growth inhibition,[11]; at 3.7 µM,1%
same,growth inhibition,[11]; at 11.0 µM,-6%
same,growth inhibition,[11]; at 33.0 µM,-7%
same,growth inhibition,[11]; at 100.0 µM,9%
same,growth inhibition,[12]; at 1.2 µM,-3%
same,growth inhibition,[12]; at 3.7 µM,-5%
same,growth inhibition,[12]; at 11.0 µM,-6%
same,growth inhibition,[12]; at 33.0 µM,-7%
same,growth inhibition,[12]; at 100.0 µM,-6%
same,growth inhibition,[14]; [15],2%
same,growth inhibition,[14]; [16],8%
same,growth inhibition,[14]; at 50.0 µM,7.65%
same,growth inhibition,[13]; at 1.2 µM,-2%
same,growth inhibition,[13]; at 3.7 µM,-2%
same,growth inhibition,[13]; at 11.0 µM,-9%
same,growth inhibition,[13]; at 33.0 µM,-17%
same,growth inhibition,[13]; at 100.0 µM,-28%

# From PubChem BioAssay (NCI)
